The values below come from ChEMBL document CHEMBL1157539, “Thousands of chemical starting points for antimalarial lead identification” (Nature, 2010).

Format in all cases: functional
The subject of assay [1] is Plasmodium falciparum. Nature of the assay: GSK_TCMDC: Inhibition of Plasmodium falciparum 3D7 in whole red blood cells, using parasite LDH activity as an index of growth. Test compounds present at 2uM.
The subject of assay [2] is Plasmodium falciparum. As to the kind of experiment: GSK_TCMDC: Inhibition of Plasmodium falciparum Dd2 in whole red blood cells, using parasite LDH activity as an index of growth. Test compounds present at 2uM.
A further assay relates to HepG2. As to the kind of experiment: GSK_TCMDC: Percent inhibition of human HepG2 cell line. Test compounds present at 10uM.

The structures appear in SMILES notation.

For the compound `Cc1nc(N)nc(N)c1-c1ccc(Br)c([N+](=O)[O-])c1`, the Inhibition in the assay on Plasmodium falciparum [1] was 95%; in the assay with Plasmodium falciparum [2] it was 2%; in the assay with HepG2 it was 64%.

For `Cc1cc(Nc2ccc(OCc3ccccc3Cl)cc2)c2cc(Cl)ccc2n1.Cl`, the Inhibition is given as 100% in the assay with Plasmodium falciparum [1], 58% with Plasmodium falciparum [2] and 33% in the assay with HepG2.

On to `O=C(Nc1ccc(Cl)cc1C(=O)Nc1cccc(F)c1)c1ccc([N+](=O)[O-])cc1`, for which the values for the Inhibition with Plasmodium falciparum [1], with Plasmodium falciparum [2] and with HepG2 were 89%, 54% and 10%, respectively.

Consider `O=C(Nc1cccc(CN2CCCN(Cc3ccc(O)cc3)CC2)c1)c1cccc(F)c1.O=C(O)C(F)(F)F`, for which the values for the Inhibition in the assay on Plasmodium falciparum [1], in the assay with Plasmodium falciparum [2] and in the assay with HepG2 were 92%, 4% and 22%, respectively.

`CCC[C@@H](C(=O)NCCc1cccc(OC)c1)N1C(=O)c2c(ccc(OC)c2OC)C1C(=O)Nc1c(C)cccc1C` (stereo not given in full): the Inhibition in the assay with Plasmodium falciparum [1] is 94%; in the assay on Plasmodium falciparum [2], 32%; in the assay on HepG2, 6%.

For `COc1cc(Cc2cnc(N)nc2N)ccc1OCc1ccc(F)c(F)c1`, the Inhibition with Plasmodium falciparum [1] is given as 90%; in the assay with Plasmodium falciparum [2], 31%; with HepG2, 10%.

Consider `CCN(CCNc1nc(NCCc2cnc[nH]2)nc(N(CCC#N)Cc2ccccc2)n1)c1cccc(C)c1`, for which the figures for the Inhibition in the assay on Plasmodium falciparum [1], with Plasmodium falciparum [2] and with HepG2 were 100%, 92% and 13%, respectively.

For the compound `COc1ccc2cc(-c3nc(-c4c(Cl)cccc4Cl)[nH]c3-c3ccnc(NCCCN4CCN(C)CC4)c3)ccc2c1.O=C(O)C(F)(F)F`, the Inhibition with Plasmodium falciparum [1] was 98%; in the assay with Plasmodium falciparum [2], 80%; with HepG2, 10%.

For `CNCCNc1nccc(N2CCc3ncnc(Nc4ccc(OCc5cccc(F)c5)c(Cl)c4)c3C2)n1`, the Inhibition was determined as 100% in the assay on Plasmodium falciparum [1], 98% with Plasmodium falciparum [2] and 30% with HepG2.

For `CC1(C)CCCN(Cc2c(O)ccc3c(O)c(-c4nc5ccccc5s4)c(=N)oc23)C1`, the Inhibition in the assay on Plasmodium falciparum [1] amounted to 100%; with Plasmodium falciparum [2] it was 100%; in the assay on HepG2 it was 20%.
